Screens: PubChem, National Center for Advancing Translational Sciences (NCATS)
Shown are actives, neighbours in structure and some others; about 12% of the full set was active somewhere.
SARS PLpro yeast = inhibitors of SARS-CoV papain-like protease in yeast. hit rate 0.19% among 330,000. Potency, µM (doses to about 32.9 µM), for the others: at the top dose activity, positive = growth rescue, hits mostly activators. S. cerevisiae expressing SARS-CoV PLpro, growth rescue; calls by dose curve; note: 0% is about no effect; nearly all actives have a fitted effect of over 55% in size
AMA1 RON2 block = inhibitors of Plasmodium falciparum AMA1-RON2 interaction; Potency, µM (series often up to 58.2 µM), without a hit: at the top dose activity change, negative = inhibition, hits mostly inhibitors; AlphaScreen AMA1-biotinylated RON2 peptide binding; hit rate 0.2% among 360,000; AID 720542;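 note: 0% = vehicle wells and -100% = peptide control; nearly all actives have a fitted effect of over 45% in size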
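AMA1 (3D7) with his tag at 25 nM final met compounds first, then biotinylated RON2 peptide at 25 nM; detection used donor plus acceptor beads, 10 µg/mL apiece, read by AlphaScreen after 30 min at room temperature.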
HCV inhibitor = inhibitors of hepatitis C virus infection; hit rate 3.4% among 340,000; Huh7.5.1 HCVcc-Cre infection, luciferase reporter, 44 h; AID 651820; Potency, µM (highest dose often 41.8 µM), inactives show top-dose activity change, negative = inhibition, actives largely listed as inhibitors; note: % is set by controls: 0 for no effect and ±100 for the full control effect
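Antiviral activity was scored by luciferase reporter output from cells infected with HCVcc-Cre (~0.5 moi) in presence of compound, 44 h infection period, cells seeded 1,000/well 4 h prior.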
Pf growth 96h = inhibits malaria parasite growth, 96 h. AID 504834. Potency, µM (doses to about 28.7 µM), inactives show top-dose activity change, negative = inhibition, actives largely listed as inhibitors. hit rate 6.9% among 320,000. P. falciparum luciferase reporter growth, 96 h; note: % is set by controls: 0 for no effect and ±100 for the full control effect
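Compounds incubated with erythrocytes infected by luciferase-expressing P. falciparum (2% hematocrit, 0.05% parasitemia final) for 96 hours, 37 C in 5% CO2. Growth inhibition scored as decreased luciferase luminescence.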
NS1 inh = inhibitors of influenza NS1 protein function | Potency, µM (highest dose often 46.1 µM), for the others: at the top dose activity, positive = more growth | hit rate 0.4% among 270,000; calls by dose curve; note: actives are rising curves; nearly all actives have a fitted effect of over 50% in size
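Read-out: OD600 growth recovery of NS1-expressing budding yeast. Cells grown overnight at 30C in -URA glucose medium, washed, resuspended and diluted 1:100 in 2% galactose assay medium, pH 6.0. Same strain lacking NS1 served as positive control.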
Pf growth 48h = inhibits P. falciparum growth in the first generation, 48 h; P. falciparum luciferase growth in erythrocytes, 48 h; Potency, µM (highest dose often 28.7 µM), for the others: at the top dose activity change, negative = inhibition, most hits filed as inhibitors; hit rate 5.9% among 310,000; AID 504832; note: % is set by controls: 0 for no effect and ±100 for the full control effect
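Parasite viability was followed by luminescence of a genomically integrated firefly luciferase. Cultures held 0.1% parasitemia at 2% hematocrit (final), incubated under 5% CO2 at 37 C.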
An asterisk follows results filed as active; ? = inconclusive; . = not tested or not shown. Unless noted, calls come from the whole dose curve; as a rule, active = well fitted curve in the direction sought with a large enough effect; inconclusive = small, poorly fitted or top-dose-only effect, or another doubt; inactive = no such curve, though single readings can be large; an effect the other way counts as inactive or inconclusive. Potency is the fitted concentration of half-maximal effect.

SMILES	SARS PLpro yeast	AMA1 RON2 block	HCV inhibitor	Pf growth 96h	NS1 inh	Pf growth 48h
O=S(=O)(/N=C(/Nc1ccc(F)cc1F)c1ccccc1)c1ccc(Br)cc1	-18.5%	.	-2.3%	-5.7%	-1.2%	7.1%
O=C(Nc1nc(-c2ccccn2)cs1)c1ccc(Cl)s1	?	99.6%	?	0.37µM*	-159.1%	.
CC(NC(=O)COC(=O)c1cccc(S(=O)(=O)N2CCCC2)c1)c1ccccc1 (stereo unspecified)	5.5%	-9.5%	?	.	.	.
COc1ccc(-c2oc3ccccc3c2C#Cc2cncn2C)cc1	6.2%	8.4%	2.82µM*	0.657µM*	.	0.586µM*
COC(=O)c1ccccc1NC(=O)C1CC(=O)N(c2ccc(C)c(C)c2)C1 (stereo unspecified)	2.5%	6.6%	-8.6%	4.15µM*	-24.0%	.
CCNc1nc(NC(C)C)nc(OCC)n1	0.8%	4.4%	7.6%	?	-20.1%	.
CO/N=C/c1ccc(N2CCN(C(=O)c3ccc(Cl)cc3Cl)CC2)c([N+](=O)[O-])c1	-13.2%	?	8.91µM*	-31.3%	-3.1%	-10.2%
COCCOC(=O)C1=C(C)N(Cc2ccccc2)C(=O)NC1c1cccc(OC)c1OC (stereo unspecified)	2.5%	-8.5%	8.3%	1.04µM*	-16.9%	?
CCOC(=O)/C(=N/Nc1ccccc1OC)N1CCCc2ccccc21	-0.9%	-15.7%	?	?	-0.5%	?
CCn1c(-c2cc(-c3ccccc3OC)nc3ccccc23)n[nH]c1=S	-8.3%	34.6%	?	3.29µM*	12.9%	2.62µM*
CCCn1c(=S)[nH]c2cc(C(=O)N3CCN(c4ccccc4)CC3)ccc2c1=O	.	-4.7%	.	.	.	.
CCOC(=O)c1c(-n2c(C)cc(/C=C3\C(=O)NC(=O)N(C)C3=O)c2C)sc2c1CCCC2	?	3.8%	14.1µM*	3.7µM*	0.3%	?
CC[C@]12c3[nH]c4ccc(Cl)cc4c3CCN1C(=O)[C@@H](CC(=O)NCc1cccc(C(F)(F)F)c1)C[C@@H]2C(=O)N1CCN(C(=O)C2CC2)CC1	-10.9%	-6.9%	35.5µM*	.	.	.
CCOC(=O)c1cccc(C2=CC(=O)C[C@H](c3ccc(OC)c(OC)c3)C2)c1	-4.8%	-16.1%	12.6µM*	?	.	10.4µM*
Cc1nc(SCc2ccccc2C)n[nH]1	-10.3%	2.5%	-12.9%	-15.3%	-40.9%	15.1%
COc1ccccc1NS(=O)(=O)c1ccc(C)c(C(=O)N2CCN(c3ccc(O)cc3)CC2)c1	-1.9%	-17.6%	6.4%	.	.	.
CC(C)(C)NC(=O)CSc1nc2[nH]ncc2c(=O)[nH]1	0.1%	10.8%	16.3%	0.0%	.	-13.2%
C=CC[C@]12CCc3sccc3C1N(c1ccc(C(=O)OCC)cc1)C2=O (stereo partly specified)	0.0%	-0.1%	?	?	.	10.4µM*
COc1ccc(C[C@H]2CN3C(=NC[C@@H]3C(C)C)N2C[C@H](C)NC(=O)c2ccc(C)c(Br)c2)cc1	0.4%	-5.7%	-8.8%	2.94µM*	3.5%	?
CC(C)OC(=O)Nc1ccc2nc(-c3cscn3)[nH]c2c1	.	.	.	-20.8%	.	-17.9%
CC1(C)CC(=O)C=C(NCCN2CCN(C(=S)NC3CCCCC3)CC2)C1	1.0%	1.4%	17.5%	-16.2%	-4.2%	-6.7%
COc1ccc(N2CCN(c3ccc(NC(=O)NN)cc3)CC2)cc1	-0.6%	-14.3%	0.8%	11.7µM*	23.6%	-25.0%
O=C1/C(=C/c2cccc(Cl)c2)SC(=S)N1CCC(=O)N1CCCCC1CCO (stereo unspecified)	-3.8%	-9.3%	-17.6%	?	-6.6%	?
O=C(c1cccc(F)c1)N1CCN(S(=O)(=O)Cc2ccccc2)CC1	1.5%	-7.0%	7.0%	0.0%	?	2.94µM*
COc1ccc(-c2cc(C(F)(F)F)nc(SCC(=O)NCc3ccco3)n2)cc1OC	-8.1%	2.4%	?	?	2.2%	?
Cc1ccc(N2CC(C(=O)NCCN3CCOCC3)CC2=O)cc1C (stereo unspecified)	-3.9%	-7.8%	2.5%	20.8%	1.9%	1.3%
C[C@H]1CN=C(N(C)C)N1CC1CCC(C(C)(C)C)CC1 (stereo partly specified)	-0.8%	2.2%	?	?	.	7.38µM*
O=C(CCCn1c(=S)[nH]c2ccc(Br)cc2c1=O)NCC1CCCO1 (stereo unspecified)	?	76.5%	-26.8%	0.0%	1.78µM*	-9.1%
COc1ccc(-c2sc3ccc(N4CCOCC4)cc3c2C#CC2(O)CCCCC2)cc1	2.1%	-9.9%	2.82µM*	.	.	.
